# Wnt bcat act: Wnt/beta-catenin pathway activators, primary screen, cell-based, plate reader, single point. 300,000 tested, 1.2% active. Wnt/beta-catenin reporter cell assay, activator. activation, % at 9.35 µM; in the data active = activation above about 30%, passing the limit was not always enough; inconclusive = no clear call, values can overlap the other calls
# MITF act: activators of MITF-driven TRPM1 promoter reporter, primary screen, cell-based, SK-MEL-5, luciferase, single point; SK-MEL-5 TRPM1-promoter luciferase, 24 h; % of positive control, neutral wells = 0; activation, % at 12.5 µM; 300,000 tested, 0.75% active;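 active = mean activation of at least 80% with every replicate also reaching 80%; inconclusive = mean reaches 80% but some replicate falls short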
# esBAF inh: Bmi1 luciferase reporter increase in mESCs, primary screen, esBAF inhibitor project, mouse ES cells, Bmi1 luciferase knock-in, single point | 24 h; 100% = twice the neutral-well signal | reporter increase, % at 12.5 µM | 350,000 tested, 2% active | AID 602393, 2012; in the data active = activation above about 40%; inconclusive = no clear call, values can overlap the other calls;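 also: a rise in the Bmi1 reporter signal indicates esBAF inhibition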
# SMARCA2 activ: SMARCA2 (BRM) function activators, primary screen, cell-based, luminescence, high throughput | MG213 cells, MMTV-luciferase reporter, dexamethasone, overnight | activation, % at 9.1 µM | 370,000 tested, 1% active | AID 652017, 2013; in the data active = activation above about 7.8%
# HSF1 inh: HSF1 inhibitors in luciferase reporter cells, primary screen, cell-based, NIH3T3, luminescence. NIH3T3-HGL HSE-luciferase, MG132-induced, luminescence 8 h; hits give low values. activity change, negative = inhibition, % at 7.5 µM (by protocol). 300,000 tested, 0.77% active. AID 2098, 2009;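 active = more than half of replicate wells show activity change below -50%, luminescence cut by over half; inconclusive = some wells, but at most half, below -50%; inactive = no replicate well below -50%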;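 also: luciferase reports HSF-1 transcriptional activity via heat shock element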
# HSF1 activator: HSF-1 activators, primary screen, NIH3T3-HGL cells, MG132 stress, luminescence, single point; NIH3T3-HGL HSF-1 luciferase reporter, 8 h; 100% = twice DMSO control signal; activation, % at 9 µM; 300,000 tested, 1.7% active;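 active = mean replicate activation of at least 50% with a set share of replicates each reaching 50%; inconclusive = only one of those two conditions met; inactive = mean below 50% and too few replicates reaching it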
# A number is an active result; – = inactive; ? = inconclusive; · = not tested or not shown. An excerpt weighted towards active compounds, which were near 4.3% of everything screened.
SMILES,Wnt bcat act,MITF act,esBAF inh,SMARCA2 activ,HSF1 inh,HSF1 activator
Cc1ccc(-c2nc3ccc(NS(=O)(=O)c4ccccc4)cc3[nH]2)o1,–,–,78,–,–,–
C/C(=N/NC(=O)c1ccccn1)c1ccc(O)cc1,?,–,–,–,–,–
O=C(N/N=C/c1cn(-c2ccccc2)nc1-c1cc2ccccc2o1)c1ccccc1Br,–,–,–,–,–,75.7
CCOC(=O)c1sc(NC(=O)Nc2ccc(F)cc2)nc1C,–,102.8,·,–,–,–
CC(=O)Nc1ccc(C2=NN(Cc3nnc(-c4ccccc4)o3)C(=O)SC2)cc1,·,–,–,–,–,88.1
CCSc1nnc(NC(=O)C2CCCCC2)s1,·,·,44,–,–,–
Fc1ccc(-c2ccc3c(n2)CCCN3Cc2ccccn2)cc1,?,·,·,–,·,·
O=C(Nc1ccc(C(=O)N2CCCCC2)cc1)Nc1cccc(Cl)c1,–,106.2,85.7,–,–,–
COc1cccc(-c2ccc3c(c2)O[C@H](CN(C)C(=O)C2CCC2)[C@@H](C)CN([C@H](C)CO)S3(=O)=O)c1,·,·,–,·,·,·
CCCn1nnnc1NC(=O)c1cc(Br)ccc1OC,–,–,·,–,–,–
Cn1nccc1NC(=O)Nc1cccc(Cl)c1,–,·,·,–,–,–
C[C@@H]1CN([C@H](C)CO)C(=O)Cc2cc(NC(=O)CCCCCC(=O)Nc3ccccc3N)ccc2O[C@H]1CN(C)Cc1ccc(Oc2ccccc2)cc1,·,·,–,·,·,·
CC(=O)Nc1ccc(S(=O)(=O)NC2=C(N3CCN(c4ccc(F)cc4)CC3)C(=O)c3ccccc3C2=O)cc1,–,–,·,–,–,75
Cc1ccc(-c2cc(NC(=O)c3ccccc3)on2)cc1,34,–,60,–,–,–
COc1cccc(/C=C(/C#N)c2nc3ccccc3[nH]2)c1OC(C)C(=O)O (stereo not given),–,–,·,–,–,–
CCc1ccc(C(=O)COC(=O)c2cccc(N3C(=O)c4c(C)nc5ccccc5c4C3=O)c2)cc1,47.9,–,–,–,–,–
CSc1nnc(NC(=O)C2CCCCC2)s1,–,–,45,–,·,·
O=C(COc1ccccc1)N1CCc2ccccc21,·,–,·,–,–,–
CCc1ccc(/C=C2\Oc3cc(OC(=O)N4CCOCC4)ccc3C2=O)cc1,–,–,–,–,-76,–
O=C(Nc1ccc(F)cc1F)c1ccccc1-c1ccccc1,–,–,·,–,–,–
CC(=O)Nc1ccc(N/C(=N\S(=O)(=O)c2ccccc2)c2ccccc2)cc1,–,–,–,–,–,–
CC(=O)NC(c1ccccc1)c1cc(Cl)c2cccnc2c1O (stereo not given),–,·,–,–,-83,–
O=C(Nc1ccccc1-c1ccccc1)c1cccc(C(F)(F)F)c1,–,–,·,–,–,–
COC(=O)c1c(NC(=O)c2nn(C)cc2Cl)sc2c1CCCC2,·,–,·,–,–,58
C=C(C)c1sc(-c2ccc(Cl)cc2)nc1C,–,–,49,–,–,–
SMILES,Wnt bcat act,MITF act,esBAF inh,SMARCA2 activ,HSF1 inh,HSF1 activator
CCOC(=O)c1cnn(-c2ccccc2)c1-n1cccc1,–,–,–,–,-74,–
COc1ccccc1-c1nc(C#N)c(N2CCN(Cc3ccccc3)CC2)o1,·,–,–,–,–,–
Clc1nc2ccccc2cc1-c1nnn(-c2ccccc2)n1,–,·,62,–,–,–
COc1ccccc1CNC(=O)C[C@@H]1CC[C@@H]2[C@@H](COc3ccc(NS(=O)(=O)c4ccc(C)cc4)cc3C(=O)N2C)O1,·,·,–,·,·,·
O=C(CCCc1ccccc1)N1CCc2ccccc21,–,–,–,–,–,59
CNS(=O)(=O)c1cccc(C(=O)OCc2csc(-c3ccccc3)n2)c1,·,–,·,–,–,67
CC(=O)N1CCC(=NNC(=O)c2cccs2)CC1,·,–,·,–,–,55
CCn1nnnc1SCC(=O)N1CCc2ccccc21,·,–,·,–,–,–
CN(C)C(=O)c1cccc(-c2ccc3c(c2)[C@H]2[C@H](CCN2Cc2nccs2)[C@@H](CO)N3)c1,·,·,–,·,·,·
Cc1ccc(NNC(=O)c2ccno2)c(C)c1,–,·,·,–,–,68.4
CCC(C)NC(=O)c1ccc2c(SCC(=O)O)c3c(nc2c1)CCCC3 (stereo not given),–,–,–,–,–,–
Cc1cc(Cl)n2ncc(-c3ccccc3)c2n1,–,·,47.8,–,–,–
CCCN1[C@@H]2c3ccc(-c4ccc(OC)cc4)c(=O)n3C[C@@H]2[C@@H](CO)[C@@H]1C(=O)N(C)C,·,·,–,·,·,·
COc1ccc(-c2nnc(-c3ccc(N)cc3)o2)cc1,53,·,–,–,–,–
C/C(NC(=O)c1cccs1)=C1\C(=O)C[C@@H]2[C@H]1C2(C)C,–,–,44,–,–,–
c1ccc(CCn2nnc3ccccc32)cc1,54.1,97.8,–,–,–,–
O=C(NCc1ccccc1C(F)(F)F)c1cccc2c1C(=O)c1ccc(N3CCC(N4CCCCC4)CC3)cc1S2(=O)=O,–,·,–,20,·,·
CC1CCc2c(sc(/N=C/N(C)C)c2C#N)C1 (stereo not given),39,–,·,–,–,?
CCOC(=O)c1ccc(N2Cc3ccccc3C2=NC(=O)c2cccs2)cc1,–,112,·,–,·,·
Oc1ccccc1-c1csc(-c2ccccc2)n1,–,–,77,–,–,79
c1ccc(NC2=Nc3ccccc3CC2)cc1,·,?,46,–,–,–
CC(C)Oc1ccc(C(=O)O)c(C(=O)O)c1,–,–,–,–,–,–
O=C(O)C[C@@H]1C[C@@H]2c3cc(NC(=O)c4ccc5c(c4)OCO5)ccc3O[C@@H]2[C@H](CO)O1,·,·,–,·,·,·
CCCOC(=O)c1ccc(NC(=O)C(CC)CC)cc1,·,–,51,–,–,–
CCNC(=O)[C@H]1[C@H](CO)[C@H]2Cn3c(ccc(-c4ccncc4)c3=O)[C@@H]1N2CC1CC1,·,·,–,·,·,·
COc1ccc(-c2nncnn2)cc1,·,·,·,·,–,–
C[C@@H]1CCCCO[C@H](CN(C)C(=O)Nc2ccccc2)[C@H](C)CN([C@@H](C)CO)C(=O)c2cc(NC(=O)C3CCCCC3)ccc2O1,·,·,–,·,·,·
CC(C)(C)c1ccc(C(=O)NC(=S)Nc2sc3c(c2C#N)CCC3)cc1,–,–,·,–,–,–
C[C@@H]1CN([C@H](C)CO)C(=O)c2cc(NC(=O)C3CCCCC3)ccc2O[C@@H](C)CCCCO[C@@H]1CN(C)Cc1ccc2c(c1)OCO2,·,·,–,·,·,·
CC(/C=N/NC(=O)c1cc(-c2ccccc2)nc2ccccc12)=C\c1ccco1,–,–,–,–,–,55

# Screens from PubChem.
